Reference: PubChem BioAssay AID588852 (The Scripps Research Institute Molecular Screening Center, 2011)
About 4,600 (1.3%) of roughly 360,000 compounds were called active. This is one part of a sample in which actives are shown more often than they occur. A number with no mark means an inactive call.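 How the source made its calls: active means percent inhibition above its own plate's cutoff, namely the mean of that plate's compound wells plus 3 SD; inactive means the rest.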

The compounds below were run against Muscarinic acetylcholine receptor M1 (Homo sapiens) (UniProt P11229) (assay: human M1 muscarinic receptor antagonists, primary screen, CHO-K1 cells, Fluo-8 calcium fluorescence, 1536-well (AID 588852;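 further: peak over basal fluorescence ratio during 140 s after agonist addition; 0% = ACh EC80 plus DMSO and 100% = DMSO alone without agonist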)). Settings: CHO-K1 hM1, Fluo-8 calcium fluorescence, ACh EC80 antagonist; at 3 µM; active compounds read high.
Sequence of Muscarinic acetylcholine receptor M1 (Homo sapiens) (P11229 whole entry, looked up): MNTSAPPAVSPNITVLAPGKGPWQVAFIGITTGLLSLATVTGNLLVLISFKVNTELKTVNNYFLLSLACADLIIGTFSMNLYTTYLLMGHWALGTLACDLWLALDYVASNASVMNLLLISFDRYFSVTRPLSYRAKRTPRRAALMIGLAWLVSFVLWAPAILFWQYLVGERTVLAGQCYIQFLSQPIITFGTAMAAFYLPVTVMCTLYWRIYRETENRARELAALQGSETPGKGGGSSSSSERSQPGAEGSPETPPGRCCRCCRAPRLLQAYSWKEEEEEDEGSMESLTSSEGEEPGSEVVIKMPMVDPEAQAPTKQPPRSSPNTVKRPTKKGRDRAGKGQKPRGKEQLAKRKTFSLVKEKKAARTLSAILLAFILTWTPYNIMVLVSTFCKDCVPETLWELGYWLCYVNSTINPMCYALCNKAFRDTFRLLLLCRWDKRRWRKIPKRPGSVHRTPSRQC

SMILES	inhibition
O=C(c1ccc(-n2cnnn2)cc1)N1CCN(C(c2ccccc2)c2ccccc2)CC1	78.5% (active)
CCCOc1ccc(N2CC(C(=O)Nc3ccccn3)CC2=O)cc1 (stereo not given)	-17.6%
COc1ccccc1N(CC(=O)Nc1c(C)n(C)n(-c2ccccc2)c1=O)S(=O)(=O)c1ccccc1	-20.5%
FC(F)(F)c1cccc(NC(=S)Nc2cccc(Cl)c2)c1	27.5% (active)
OC[C@@H]1CN(Cc2ccc(F)cc2)C[C@H](n2cnc3c(NC4CCCC4)ncnc32)O1	-0.24%
CCc1noc(C)c1C(=O)N1CCCSC1=Nc1ccccc1OC	3.24%
CC(C)C1CC2=C(C(=O)OC(C)(C)O2)C(c2ccc(F)cc2)O1 (stereo not given)	-37.3%
C[C@@H](C(=O)Nc1ccc2ccccc2c1)[C@@H]1C[C@@]1(C)[C@@H](NC(=O)c1cccnc1)c1ccccc1	-3.75%
CN(C)CCOC(=O)C(c1ccccc1)C1(O)CCCC1 (stereo not given)	99.4% (active)
O=C(O)C1C2C=CC(O2)C1C(=O)NCCc1cccc(Cl)c1 (stereo not given)	-2.69%
O=C(NCCCn1ccnc1)c1cc2c(s1)CCCC2	-5.2%
COC(=O)c1ccc(CNC(=O)c2ccc(S(=O)(=O)N3CCCCCC3)cc2)cc1	-11.2%
COc1ccc(NC(=O)COC(=O)C2COc3ccccc3O2)cc1 (stereo not given)	-2.48%
CCc1ccc(NC(=O)CN2C(=O)COc3ccc(S(=O)(=O)N4CCCC4)cc32)cc1	-15.9%
NC(=O)C1(N2CCCC2)CCN(Cc2ccccc2)CC1	2.73%
Cc1ccccc1NC(=O)CSC1=NCCN1	-2.31%
CN(CCOc1ccccc1)Cc1nc2cc(Cl)ccc2c(=O)[nH]1	-3.58%
Cc1ccc(-c2ccnc3nc(Sc4ncc(C(F)(F)F)cc4Cl)nn23)cc1	-1.4%
CCOC(=O)[C@H]1[C@H]2COc3ccccc3[C@@H]2N2C(=O)CN(Cc3ccccc3)C(=O)[C@@]12C	7.51%
COc1cc(C(=S)N2CCOCC2)ccc1O	0.12%
Cc1cc2nc(-c3ccco3)c(Cc3cccc(F)c3)n2c(C)c1Br	-9.48%
CC(C)CN(C(=O)c1ccc2c(c1)OCO2)C1CCS(=O)(=O)C1 (stereo not given)	6.67%
Fc1cccc(Cc2c(-c3cccc(Cl)c3)nc3ccc(Br)cn23)c1	-20.5%
Cc1ccc(C)c(S(=O)(=O)N2CCN(c3ncnc4sccc34)CC2)c1	34.7% (active)
CC(Sc1sc(=S)sc1SC(C)C(=O)O)C(=O)O (stereo not given)	1.12%
N#Cc1ccc(OCCN2C(=O)NC3(CCSC3)C2=O)cc1 (stereo not given)	5.7%
O=C(CSc1nc(=O)n2ccccc2n1)Nc1ccc2c(c1)OCCO2	35.3% (active)
COc1ccccc1N1CCN(c2ncnc3sc(C)c(-c4ccccc4)c23)CC1	-8.38%

SMILES	inhibition
CCOC(=O)c1cccc(NC(=O)CN2C(=O)C3CC=CCC3C2=O)c1 (stereo not given)	-6.58%
CN1/C(=c2/s/c(=C3/C(=O)N(c4ccccc4)NC3=Nc3ccccc3)n(C)c2=O)C(C)(C)c2ccccc21	12.2%
COc1ccc(CN2CCCC(C(=O)N3CCCCC3)C2)cc1 (stereo not given)	5.19%
COc1ccccc1N1CCN(CC(=O)NCCc2ccc(S(N)(=O)=O)cc2)CC1	4.39%
Cc1cc(NC(=O)c2cc3ccccc3o2)no1	0.12%
CCOC(=O)c1ccc(NC(=O)Cn2cnc3cc(C)c(C)cc32)cc1	37.4% (active)
CCN(CCCCOC(=O)c1ccc(OC)c(OC)c1)C(C)Cc1ccc(OC)cc1 (stereo not given)	91.6% (active)
O=S1(=O)CC(N2CCN(c3ccccn3)CC2)CN1Cc1ccc(F)cc1 (stereo not given)	-1.35%
COc1ccccc1OCCCCCCN1CCN(C)CC1	-0.37%
CC(C)C(=O)Nc1nnc(Sc2ccc(N(C)C)cc2)s1	-14.1%
O=C1NC(O)CCN1C1CC(O)C(CO)O1 (stereo not given)	4.13%
Cc1ccc(C)c(N2CCN(C(=O)CCCn3c(=O)c4cccn4c4cccnc43)CC2)c1	-0.03%
CN(C)Cc1ccccc1C1(O)c2ccccc2CSc2ccccc21 (stereo not given)	20.6%
CC(C)(C)n1nnnc1C(c1cccs1)N(Cc1cccnc1)CC1CCCO1 (stereo not given)	79.4% (active)
CCN(CC)S(=O)(=O)c1ccc(N2CCOCC2)c(NC(=O)C2CSC3(C)CCC(=O)N23)c1 (stereo not given)	-11.2%
COc1ccc(-c2cc(NC=O)c3ncc(-c4cc(OC)c(OC)c(OC)c4)n3c2)c(OC)c1	5.71%
O=C(N=C1SC2CS(=O)(=O)CC2N1c1ccccc1)c1ccccc1 (stereo not given)	-9.89%
COc1ccc(C2CC(c3cccs3)=NN2C(=O)CSc2nnc(N)s2)cc1OC (stereo not given)	48.8% (active)
CN(C)N(C)C(=O)C(O)(c1ccccc1)c1ccccc1	17.7%
FC(F)(F)Oc1ccccc1C(c1nnnn1C1CCCCC1)N1CCN(C/C=C/c2ccccc2)CC1 (stereo not given)	-18.7%
CC(C)(C)N(CC#CCC(O)(c1ccccc1)C1CCCC1)CCO (stereo not given)	83.9% (active)
CCOC(=O)[C@H]1[C@H]2COc3cc(OC)ccc3[C@@H]2N2C(=O)CN(Cc3ccc(Cl)cc3)C(=O)[C@@]12C	-8.3%
N/C(=N\OC(=O)Nc1ccccc1)c1ccno1	-25%
CC(C)(O)C#Cc1ccc(CNC[C@H]2O[C@@H](n3cnc4c(=O)[nH]c(N)nc43)[C@H](O)[C@@H]2O)s1	3.48%
OCCc1ccc(NCCc2ccco2)cc1	0.71%
Cc1ccccc1C(OCC(O)CN1CCCCC1CCO)c1ccccc1 (stereo not given)	28.9% (active)
CCOCCCNS(=O)(=O)Cc1ccccc1	-12.6%
